Test [1] is described as follows: qHTS RealTime-Glo MT Cell Viability Assay in HepG2 cells - 40 hour (AID 1224870). Further: nearly all actives have a fitted effect of over 50% in size. Summed up:
(§1)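 HepG2 cells mixed with RealTime-Glo MT reagents (NanoLuc plus cell-permeant prosubstrate) were seeded at 600 cells/well, incubated 5 h at 37 C/5% CO2, then pinned with compounds in DMSO; nonlytic luminescence tracked viability during 40 h treatment.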

Test [2] in a line: qHTS RealTime-Glo MT Cell Viability Assay in HEK293 cells - 16 hour (AID 1224872). Further: nearly all actives have a fitted effect of over 50% in size. Further: potency means the concentration at half of the fitted maximal effect. Summed up:
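Reads taken at 0, 8, 16, 24, 32 and 40 h from the same wells. HEK293 cells (600/well) carried RealTime-Glo reagents from seeding, with compound added after a 5 h settle at 37 C.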
A general note: qHTS replaces the single test concentration by a dilution series.

Test [3] can be described thus: qHTS RealTime-Glo MT Cell Viability Assay in HEK293 cells - 40 hour (AID 1224874). Further: nearly all actives have a fitted effect of over 50% in size. Further: potency means the concentration at half of the fitted maximal effect. Conditions: RealTime-Glo luminescence; max response: stronger effect = lower value. Summed up:
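Nonlytic bioluminescent viability monitoring. HEK293 at 600 cells/well with reagent; 5 h settle; compound transfer by pintool; plates held at 37 C and read at set time points.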

Test [4] in a line: A CellTox Green Cytotoxicity Assay to monitor cytotoxicity in HepG2 cells - 16 hour (AID 1224876). Further: nearly all actives have a fitted effect of over 45% in size. Summed up: (§2)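 Real-time, homogeneous cytotoxicity readout: dead-cell DNA staining by CellTox Green in HepG2 monolayers, fluorescence measured at timed intervals up to 40 h of continuous compound exposure.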
Test [5] can be described thus: qHTS RealTime-Glo MT Cell Viability Assay in HepG2 cells - 32 hour (AID 1224877). Further: nearly all actives have a fitted effect of over 55% in size. Summed up: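 HepG2 suspension premixed with RealTime-Glo reagents is plated at 600 cells per well and left 5 h at 37 C/5% CO2. Compounds in DMSO then go in, and bioluminescence reflecting viable cell number is recorded over 40 h.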
Test [6] can be described thus: A CellTox Green Cytotoxicity Assay to monitor cytotoxicity in HepG2 cells - 24 hour (AID 1224878). Further: nearly all actives have a fitted effect of over 45% in size. Summed up: as §2
Test [7] can be described thus: A CellTox Green Cytotoxicity Assay to monitor cytotoxicity in HepG2 cells - 40 hour (AID 1224879). Further: nearly all actives have a fitted effect of over 40% in size. Summed up:
as §2

A short description of test [8]: qHTS RealTime-Glo MT Cell Viability Assay in HepG2 cells - 8 hour (AID 1224873). Further: nearly all actives have a fitted effect of over 55% in size. Summed up:
as §1

Test [9] in a line: A CellTox Green Cytotoxicity Assay to monitor cytotoxicity in HEK293 cells - 24 hour (AID 1224875). Further: nearly all actives have a fitted effect of over 45% in size. Further: potency means the concentration at half of the fitted maximal effect. Summed up:
(§3)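 Cytotoxicity was tracked continuously in HEK293 cells by a DNA-binding dye excluded from viable cells. Compounds were transferred in DMSO 5 h after seeding; fluorescence was recorded at intervals up to 40 h.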

Test [10] can be described thus: A CellTox Green Cytotoxicity Assay to monitor cytotoxicity in HEK293 cells - 40 hour (AID 1224871). Further: nearly all actives have a fitted effect of over 45% in size. Summed up:
as §3

Results filed as inconclusive are left out. Values without a mark were called inactive. Calls of active or inactive are those of the source. The call rests on the fitted dose curve; in most records, active means well fitted curve in the direction sought with a large enough effect in the repeat runs; inconclusive means weak or mixed curves; inactive means no such curve, though single readings can be large; an effect the other way counts as inactive or inconclusive.
On the % scale 0 is the no-effect control and ±100 the full control effect.

In the case of `Cc1ccc(NC(=O)N(C)C)cc1NC(=O)N(C)C`, the Potency entry in test [1], in [2], in [4], in [5], in [6] and in test [7] was “inactive” throughout. Besides, the max response in test [3] was -1.73%.

Turning to `C[C@@H]1C[C@H]2[C@@H]3CCC4=CC(=O)C=C[C@]4(C)[C@@]3(F)[C@@H](O)C[C@]2(C)[C@@]1(O)C(=O)COP(=O)(O)O`, the Potency result in test [1], in test [2], in test [8], in test [4], in [5] and in [6] was “inactive” each time. Moreover, the Potency entry in [7] is “inactive”. In [3], the max response is -21.2%.

For the compound `O=C(O)CCC(=O)c1ccc(-c2ccccc2)cc1`, the Potency entry in test [1], in test [2], in test [8], in [9], in [4] and in test [7] was “inactive” in each case. For the same compound, the max response in test [3] is 0.573%.

Take `Cc1ccc(N(CCO)CCO)cc1`: the Potency result in [1], in test [2], in test [8], in test [4], in test [5] and in [6] was “inactive” throughout. Also, in [7], the Potency entry is “inactive”. In test [3], the max response was 0.166%.

Turning to `CCCCCCCCCCCCCOS(=O)(=O)O`, the Potency entry in test [1], in test [2], in [8] and in test [5] was “inactive” in each case. Besides, the Potency in test [9] is 24.5 µM (active).

On to `CC(=O)OCCC(C)CC(C)(C)C` (stereo unspecified), for which the Potency result in test [1], in [2], in test [8], in test [9], in [5] and in [6] was “inactive” throughout. The Potency entry in test [7] was “inactive”.

As to `CNS(=O)(=O)c1cc(C(=O)N2CCC(CCN3C4CCC3CC(n3c(C)nc5ccccc53)C4)(c3cccc(F)c3)CC2)c(Cl)cc1F` (stereo unspecified), the Potency result in [10], in [9], in [4], in test [6] and in [7] was “inactive” in each case. In addition, the Potency in test [2] and in [3] was 4.36 µM (active) each time.

As for `CCCCC(CC)COS(=O)(=O)O` (stereo unspecified), the Potency result in test [1], in test [2], in [8], in test [4], in test [6] and in [7] was “inactive” throughout. For the same compound, the max response in test [3] is -1.73%.

Values taken from PubChem BioAssay (Tox21).
